Experimental findings from PubChem BioAssay AID651813 (National Center for Advancing Translational Sciences (NCATS), 2012) are described below.

Hit rate of the full screen: of about 2,100 compounds, about 1,100 (52%) were called active. Inconclusive results (about 27%) are left out. So high a share suggests a set chosen from earlier hits. The list shows a part of the results. A number with no mark means an inactive call. Calls come from the whole dose curve; as a rule, active = well fitted inhibition curve with a large enough effect; inconclusive = small, poorly fitted or top-dose-only effect; inactive = no such curve, though single readings can be large or run the other way.
Potency is the fitted concentration of half-maximal effect.

For this test, the target named is DNA dC->dU-editing enzyme APOBEC-3G (Homo sapiens) (UniProt Q9HC16). The test is described as follows: qHTS for inhibitors of Vif-A3G interactions: Cherry picks counterscreen.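 For max response: max response given as percent of control signal.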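 Note: hits raise yellow fluorescence by blocking Vif-driven A3G-eYFP degradation; nearly all actives have a fitted effect of over 70% in size.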 Conditions: HeLa A3G-eYFP + Vif (tagged APOBEC3G with the HIV-1 protein that degrades it), eYFP fluorescence, 24 h. The gist of the method: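 HeLa cells stably expressing A3G-eYFP and Vif were treated for 24 h at 37 deg C with compounds at several concentrations; yellow fluorescence (Ex 488 nm, Em 500-530 nm) read by Acumen Explorer, MG132 as positive control.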
Sequence of DNA dC->dU-editing enzyme APOBEC-3G (Homo sapiens) (Q9HC16 whole entry, looked up): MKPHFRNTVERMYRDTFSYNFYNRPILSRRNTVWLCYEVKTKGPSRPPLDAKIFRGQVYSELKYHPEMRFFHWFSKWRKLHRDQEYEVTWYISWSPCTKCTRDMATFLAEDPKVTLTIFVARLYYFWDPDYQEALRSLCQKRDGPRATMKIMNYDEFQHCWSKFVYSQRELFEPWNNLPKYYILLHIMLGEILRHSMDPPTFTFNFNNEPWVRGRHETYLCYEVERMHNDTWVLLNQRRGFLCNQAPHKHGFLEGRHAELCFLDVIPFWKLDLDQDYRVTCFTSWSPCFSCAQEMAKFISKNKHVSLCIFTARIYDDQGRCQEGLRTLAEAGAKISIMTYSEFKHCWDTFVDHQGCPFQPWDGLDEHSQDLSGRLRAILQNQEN
As to `CN(C)c1ccc(/C=C/c2ccnc3ccccc23)c(N)c1`, the Potency is 2.91 µM (active).

On to `Oc1ccc(C=NNC(=S)Nc2ccc(F)cc2)c(O)c1`, for which the max response is -25.9%. For the compound `CCN1CCN(c2c(/C=C3\SC(=S)N(Cc4ccco4)C3=O)c(C)c(C#N)c(=O)n2C)CC1`, the Potency was 20.6 µM (active). Take `COc1ccc(/C=C/c2ccnc3ccccc23)c(OC)c1`: the Potency is 16.4 µM (active).

Consider `COc1cccc(N2CC(O)=C(c3nc4ccccc4s3)C2=N)c1`, for which the Potency is 7.9 µM (active). The same measure, in the same setting: the same measure for `Cc1cc2nc3c(=O)n(Cc4ccccc4)c(=O)[nH]c3nc2cc1N`: 6.27 µM (active); for `COc1ccc(NC(=O)C2Cc3c(-c4cccc(C(C)=O)c4)ccnc3O2)cn1` (configuration not stated): 1.4 µM (active). With `Cc1ccc(-n2c(=O)c3ccc(C(=O)NCc4ccccc4Cl)cc3n(CC(=O)Nc3cccc(Cl)c3)c2=O)cc1`, the max response is -24%. Consider `CO/N=C\CC(=O)Nc1ccc(Oc2ccccc2)cc1`, for which the Potency was 1.98 µM (active). Regarding `COc1ccc(C2=NOC(C(=O)NCc3cccs3)C2)cc1OC` (configuration not stated), the Potency is 7.9 µM (active).

For the compound `Cn1cccc1/C=C1\CC(C(C)(C)C)C/C(=C\c2cccn2C)C1=O` (configuration not stated), the Potency was 8.2 µM (active). For the compound `CCS(=O)(=O)N1CCc2cc(C(=O)N3CCN(c4cccc(C(F)(F)F)c4)CC3)ccc21`, the max response is -3.11%. As for `Cc1cc(C)c(C(=O)N(CCN(C)C)CC2CCCN(Cc3ccccc3F)C2)o1` (configuration not stated), the max response was 0.428%. Consider `Cc1ccc2c(c1)sc(-c1ccc(N(C)C)cc1)[n+]2C`, for which the Potency was 2.91 µM (active). On to `COc1cc(/C=C/C(=O)c2ccc3c(c2)OCCO3)cc(Br)c1OCC(=O)N(C)C`, for which the Potency was 14 µM (active). Regarding `Cc1ccc(N=Cc2c(O)n(-c3nccs3)c(=O)c3ccccc23)c(C)c1`, the max response was -1.11%. Same read-out and setting: the same measure for `CCCCOc1nc2ccccc2nc1NS(=O)(=O)c1ccc(F)cc1`: -6.51%.

As for `CC(=O)Nc1ccc2c(c1)Cc1ccc(Cl)cc1-2`, the max response was -8.49%. For the compound `CCN1/C(=C/c2cc[n+](C)cc2)C=Cc2cc(C)ccc21`, the Potency was 23.1 µM (active). Same read-out and setting: the same measure for `CCN1CCc2c(sc(NC(=O)c3ccc(S(=O)(=O)N(CC)c4ccccc4)cc3)c2C(N)=O)C1`: 5.59 µM (active). Still for that read-out and setting: the same measure for `Clc1ccc2c(c1)C(C1=NCCN1)c1ccccc1CS2` (configuration not stated): 3.14 µM (active). On the same count and under the same terms, the same measure for `COc1ccc(NC(=O)C2(C)Cc3c(-c4cccc(NC(C)=O)c4)ccnc3O2)cc1` (configuration not stated): 1.77 µM (active). For `Cc1ccc2nc(/C(C#N)=C\c3ccc(OC(=O)c4cccs4)cc3)[nH]c2c1`, the Potency is 11.2 µM (active). Same read-out and setting: the same measure for `Cc1cc(C)cc(NC(=O)/C=C/c2ccc([N+](=O)[O-])s2)c1`: 13 µM (active); for `N#Cc1c(-c2ccc(F)cc2)c(-c2ccc(F)cc2)nn(CCO)c1=O`: 7.04 µM (active). For `CN(C)c1ccc(/C=C/c2ccnc3ccccc23)cc1O`, the Potency is 20.6 µM (active).

Regarding `O=C(NC(=S)N1CCN(c2ccccn2)CC1)c1ccccc1`, the max response was -0.54%.

In the case of `Cc1ccc(NC(=O)CO/N=C/c2ccc(N(C)C)cc2)cc1`, the Potency is 23.1 µM (active). Take `CC(=O)Nc1ccc(-c2ccnc3c2CC(C(=O)NCc2cccc(Cl)c2)O3)cc1` (configuration not stated): the Potency is 3.14 µM (active). For the compound `CCC(=Nc1ccccc1O)C1=C(O)CC(c2ccccc2)CC1=O` (configuration not stated), the max response is 16.4%. For `C=CCOc1ccc2nc(NC(=O)OC)[nH]c2c1`, the Potency was 2.23 µM (active). Turning to `O=C1/C(=C/c2ccc(O)cc2)SC(=S)N1CC1CCCO1` (configuration not stated), the max response is -5.85%. For the compound `CC1CCN(c2ccc3c(c2)S(=O)(=O)c2cccc(C(=O)NCc4cccc(F)c4)c2C3=O)CC1`, the Potency is 14 µM (active). Still for that read-out and setting: the same measure for `Cn1cc(/C=C/c2ccnc3ccccc23)c2ccccc21`: 20.6 µM (active); for `CC(C)n1cnc2c(NCc3ccccc3)cc(N[C@H](C)CO)cc21`: 15.8 µM (active). Take `COc1ccccc1N=C1NC(=O)/C(=C/c2ccc(N(C)C)cc2)S1`: the max response was 38.1%. For `O=C(CSc1n[nH]c(-c2ccccn2)n1)Nc1ccc(Cl)cc1`, the max response is 17.5%.

`Cc1ccc(O)c(NC(=O)c2cc(-c3ccccc3O)no2)c1`: the Potency is 23.1 µM (active). Still for that read-out and setting: the same measure for `Cc1ccccc1OCCc1c(C)[nH]c(=S)[nH]c1=O`: 2.5 µM (active). Consider `Cc1ccc(/C=N/NC(=O)c2nc3nc(C)cc(C)n3n2)cc1`, for which the max response was -10.8%. On to `CN1C2CCC1/C(=C/c1cccn1C)C(=O)/C2=C\c1cccn1C`, for which the Potency is 8.2 µM (active). In the case of `CN(C)C(=O)c1cccc(-c2cnc3c(NC=O)cc(-c4ccccc4F)cn23)c1`, the max response was -0.0482%. On the same count and under the same terms, the same measure for `Cc1ccc(N2C(=O)CS/C2=C(\C(Cl)=C(Cl)Cl)[N+](=O)[O-])cc1`: 1.1%. In the case of `Nc1nc(SCc2ccc(Cl)cc2Cl)nc2nc3c(cc12)CCCC3`, the Potency was 23.1 µM (active). On the same count and under the same terms, the same measure for `COc1cc(OC)cc(C(=O)N2CC(=O)Nc3ccccc32)c1`: 3.53 µM (active). With `COc1ccccc1NC(=O)Cc1ccc(-c2ccccc2)cc1`, the max response is -14.2%. Take `O=C1c2cccc3c(N4CCCCC4)ccc(c23)C(=O)N1CCO`: the Potency is 14 µM (active).

Turning to `CCN(CC)c1ccc(/C=C/c2ccccn2)cc1`, the Potency was 16.4 µM (active). The same measure, in the same setting: the same measure for `CC(=O)Nc1cccc(-c2ccnc3c2CC(C(=O)Nc2ccc4c(c2)OCO4)O3)c1` (configuration not stated): 1.25 µM (active); for `C/C(CC(=O)NCc1ccc(Cl)cc1)=N\NC(=O)COc1ccc(C)cc1Br`: 14 µM (active). For the compound `CC[N+](C)(C(=O)O)/C(=C\c1ccccc1)c1ccnc2ccccc12` (configuration not stated), the Potency is 16.4 µM (active). For the compound `Cc1[nH]c2ccccc2c1/C=C/c1ccc2ccccc2n1`, the Potency is 16.4 µM (active). With `CCc1sc(-c2cc3ccc(O)cc3oc2=O)nc1-c1ccc(C)cc1`, the Potency is 2.59 µM (active). Still for that read-out and setting: the same measure for `CN(C)c1ccc(/C=C2\Oc3ccc(C#Cc4cccc(N)c4)cc3C2=O)cc1`: 17.7 µM (active). For the compound `COc1ccc(C(=O)c2sc3nc4c(c(C(F)(F)F)c3c2N)CN(C(C)=O)CC4)cc1OC`, the Potency was 18.4 µM (active). Regarding `O=C(Oc1ccc(Cl)c2cccnc12)c1ccco1`, the max response was 17.4%. On the same count and under the same terms, the same measure for `Cc1ccc(N2C(=O)[C@@H]3[C@H](C2=O)[C@H]2C=C(C(=O)c4ccccc4)C=CN2[C@@H]3C(=O)c2ccc(Cl)cc2)cc1`: -6.73%. Regarding `CN(C)c1ccc(/C=C2\NC(=S)N(Cc3ccccc3)C2=O)cc1`, the Potency was 2.5 µM (active). For the compound `C=CCN1C(=O)c2cccc3c(N4CCCCC4)ccc(c23)C1=O`, the Potency is 18.4 µM (active). `CCC(=C/c1sc2ccc3ccccc3c2[n+]1C)/C=C1\Sc2ccc3ccccc3c2N1C`: the max response is -21.8%.

Regarding `COc1ccc2cc(C(=O)C3CCCN(Cc4ccccn4)C3)ccc2c1` (configuration not stated), the max response is -1.88%. The same measure, in the same setting: the same measure for `O=C1N/C(=N\N=C\c2ccco2)SC1Cc1ccccc1[N+](=O)[O-]` (configuration not stated): -1.06%.

With `CN1CCN(c2ccc([N+](=O)[O-])cc2C(=O)c2ccc(Br)cc2)CC1`, the Potency was 4.98 µM (active). For `Clc1ccc(/C=N/NC2=Nc3cccc4cccc2c34)cc1`, the Potency was 20.6 µM (active). The same measure, in the same setting: the same measure for `N#Cc1c(C(F)(F)F)cc(-c2cccs2)nc1SCC(=O)Nc1cccc(C(F)(F)F)c1`: 20.6 µM (active); for `CN1CCc2c(sc(NC(=O)CSc3ccc(F)cc3)c2-c2nc3ccccc3s2)C1`: 2.59 µM (active). Consider `COc1ccc(NC(=O)/C(C#N)=C\C=C\c2ccco2)cc1`, for which the Potency is 14 µM (active).

For the compound `CSc1ccc(/C=N/NC(=O)c2ccccc2Cl)cc1`, the Potency was 12.5 µM (active).

As to `COc1ccc(C2C(C#N)=C(N)Oc3cc(N)ccc32)cc1OC` (configuration not stated), the Potency is 9.94 µM (active).

As to `N#CC1=C(N)Oc2cc(N)ccc2C1c1ccccc1` (configuration not stated), the Potency was 15.8 µM (active). On to `COc1cc(/C=C2\SC(=S)N(NC(=O)c3ccccc3OC)C2=O)ccc1O`, for which the max response was -17.8%. Turning to `Cc1ccc(-c2cc(-c3ccco3)c3c(N)c(C(=O)NN)oc3n2)cc1`, the Potency was 23.1 µM (active). Same read-out and setting: the same measure for `Cc1cccc(C=Nc2ccccc2C(N)=O)c1`: 9.94 µM (active).

As to `CC(C)CC(=O)NC(=S)N(Cc1ccccc1)Cc1ccccc1`, the max response was -12.5%. With `COc1cccc(Nc2ncccc2C(=O)NCc2ccccc2)c1`, the Potency is 19.8 µM (active). Consider `ClCc1nc2ccccc2n1Cc1ccccc1`, for which the Potency was 20.6 µM (active).

`CCOC(=O)c1ccc(NC(=S)Nc2cccc(C)n2)cc1`: the max response was -9.19%. Consider `COc1ccc(Nc2nc3cc(C)ccc3cc2C#N)c(OC)c1`, for which the Potency is 1.58 µM (active). With `COc1ccccc1NS(=O)(=O)c1cc([N+](=O)[O-])ccc1N/N=C/c1sc(N2CCOCC2)nc1-c1ccccc1`, the Potency is 0.58 µM (active). On the same count and under the same terms, the same measure for `Cc1ccc(N=C2NC(=O)/C(=C/c3cccn3C)S2)cc1`: 14 µM (active); for `CCOC(=O)c1c(Nc2ccc(Cl)cc2)sc(/C=C2\C=Nc3ccccc32)c1O`: 20.6 µM (active); for `O=c1[nH]c(NCc2ccco2)nnc1Cc1ccccc1Cl`: 15.8 µM (active).

Turning to `CCCNC(=O)c1ccccc1NC(=O)c1ccc2c(c1)NC(=O)C(C)S2` (configuration not stated), the Potency is 7.04 µM (active). `COc1ccc(OC)c(NS(=O)(=O)c2ccc(Cl)s2)c1`: the Potency is 12.5 µM (active). As to `O=c1[nH]c2ccccc2nc1/C=C(\O)c1cccs1`, the Potency was 4.61 µM (active). Same read-out and setting: the same measure for `COc1cc2c(cc1OC)CN(C(=O)/C=C/c1cccs1)CC2`: 1.25 µM (active).

For `CCOc1ccc(NC(=O)N2CC=C(c3c[nH]c4ccccc34)CC2)cc1`, the Potency was 18.4 µM (active). Same read-out and setting: the same measure for `Cc1ccc(C(=O)Nc2sc(Cc3ccc4c(c3)OCO4)c(C)c2C(N)=O)cc1`: 18.4 µM (active). Still for that read-out and setting: the same measure for `COc1cccc(-c2cnc3c(NC=O)cc(-c4cc(OC)c(OC)c(OC)c4)cn23)c1`: 9.94 µM (active); for `Cn1cccc1/C=C1\SC(=Nc2cccc(O)c2)NC1=O`: 11.2 µM (active). Regarding `Cc1ccc(/C=N/NC(=O)C2COc3ccccc3O2)s1` (configuration not stated), the Potency is 7.9 µM (active). Turning to `O=[N+]([O-])c1ccc(N/N=C/c2c[nH]c3ccccc23)cc1`, the Potency was 16.4 µM (active).
